This passage reports INHIBITION results from ChEMBL document CHEMBL4513216, “Probing the Open Global Health Chemical Diversity Library for Multistage-Active Starting Points for Next-Generation Antimalarials” (ACS Infect Dis, 2020).

In all, about 65,000 compounds went through this assay and about 2,100 (3.2%) showed an effect of 50% or more. The median lay at about -52%. Shown is part of a subset that was picked to be rich in strong results.

This experiment has as its system Plasmodium falciparum. Put plainly: Screen against P. falciparum Asexual Blood Stage (ABS), at 5uM. Type of experiment: functional, Dd2. The note with it: tested at 5 uM.
Turning to `COc1ccccc1CNC(Cc1cccs1)c1nc(C)c(C)s1` (stereo not given), the INHIBITION is given as 59.8%.
Take `COCCn1cncc1CN1CCCC(C)(c2ccccc2)C1` (stereo not given): the INHIBITION amounted to 61.5%.
Consider `COc1ccc(NC(=O)c2nc3ccccc3n(C)c2=O)cc1OC`, for which the INHIBITION is on record as -33.5%.
As to `CN(C)CCN(Cc1ccc(Cl)cc1)C(=O)c1ccncc1`, the INHIBITION turned out to be 53.1%.
Take `O=C(C1CCC1)N1CCN(Cc2ccsc2)[C@H]2CS(=O)(=O)C[C@H]21`: the INHIBITION is given as -87.7%.
With `Cc1noc(C)c1CN1CCC2(CC1)NC(=O)CC2c1ccccc1` (stereo not given), the INHIBITION is given as -39.2%.
On to `CC(C)c1nnc(NC(=O)NCc2cccnc2NCCN(C)C)s1`, for which the INHIBITION is on record as -89.9%.
Take `CS(=O)(=O)N1CC2(CCN(CC3CCCCC3)C2)Cc2ccccc21` (stereo not given): the INHIBITION is -36.9%.
The figure for `Cc1noc(C)c1CN(C)C(=O)NC1CCN(C2CC2)CC1` is -155%; for `Cc1ccc(CN2CC[C@@H]3[C@@H](CO[C@H]3CN(C)C)C2)o1` it is -21.4%.
Take `CC(C)c1cc(C(=O)NCCc2nc(-c3ccncc3)n[nH]2)[nH]n1`: the INHIBITION is 66.4%.
The figure for `CN1CCCc2cc(-c3cncn3CCNC3CCS(=O)(=O)C3)ccc21` (stereo not given) is -79.3%.
The figure for `COc1cc(F)c(NCc2nc3ccccc3n2C)cc1OC` is -381%; for `Cc1noc(C2CCN(C(=O)c3ccc(NC4CC4)nc3)CC2)n1` it is -9.68%; for `COc1ccc(CCN(C)C2CCCN(Cc3noc(C)n3)C2)cc1` (stereo not given) it is 60.6%.
The figure for `Cc1cc(Nc2cnccn2)cc(C2CCCNC2)n1` (stereo not given) is -27.1%; for `Cc1nnc(SCCCNc2cc(C3CC3)ncn2)s1` it is -39.6%.
As to `CNc1cncc(C2CCN(C(=O)c3coc(C)n3)CC2)n1`, the INHIBITION is -43%.
As to `CCN1CCC(CNCc2cc(OC)ccc2OC)C1` (stereo not given), the INHIBITION worked out at 57.9%.
On to `O=C(NCCc1cccs1)[C@]12COC[C@H]1CN(Cc1ccncc1)C2`, for which the INHIBITION is on record as -31%.
As to `COc1cccc2c1OCC(Cc1cc(C(=O)N3CCCC3)ccn1)C2` (stereo not given), the INHIBITION was -9.28%.
As to `Cc1nc(C2(O)CCCNCC2)sc1CCOc1ccccc1` (stereo not given), the INHIBITION was -48.5%.
As for `CSc1ncccc1C(=O)N1CCCC1c1ccc(C(=O)N(C)C)s1` (stereo not given), the INHIBITION was -53.6%.
In the case of `Cc1cncc(C(=O)NCCSCc2cccs2)c1`, the INHIBITION was -11%.
As to `COc1ccc(CC(=O)N2CCCC(n3nc(C)cc3C)C2)cc1` (stereo not given), the INHIBITION was -9.14%.
As to `O=C(C(CNCc1ccsc1)c1ccccc1)N1CCOCC1` (stereo not given), the INHIBITION is recorded as 63.6%.
With `CCOCc1nn(CC2CC2)c2c1CN(Cc1cccs1)CC2`, the INHIBITION is on record as -70.5%.
Consider `OC1CCN(c2ccnc(NCCc3ccccc3Cl)n2)C1` (stereo not given), for which the INHIBITION is reported as 61.6%.
As for `CN(C)Cc1cccc(-c2cccnc2C(=O)NCc2cn(C)cn2)c1`, the INHIBITION came to -167%.
As for `CN1[C@@H]2CC[C@H]1CN(C(=O)c1nnc3n1CCCCC3)CC2`, the INHIBITION is given as -58.6%.
